# Assay outcomes from PubChem BioAssay.
# SUMO Mot1 rescue – inhibitors of SUMOylation pathway: yeast Mot1-301 growth rescue; S. cerevisiae Mot1-301 growth rescue, ATP luminescence, 38.5C; percent above DMSO median, 100 means doubled; 320,000 tested, 1% active; growth rescue, % at 18.8 µM;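 active = every valid replicate shows activation above 250% relative to neutral control wells; inactive = the rest, any valid replicate at or below 250%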;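 note: OY570 slx delta 5 strain wells were the positive control but not used for scaling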
# VLA-4 inh – inhibition in a human VLA-4 binding assay | P13612 | VLA-4 expressing cells, ligand binding flow cytometry | inhibition, % (about 7 µM as worked out from the volumes in the protocol) | 330,000 tested, 0.2% active; in the data active = inhibition above about 50%
# ALR inh – human ALR oxidase inhibition via reduced H2O2. P55789. purified ALR, DTT oxidation, H2O2 HRP-luminol luminescence. inhibition, % (test concentration not listed). 290,000 tested, 3.8% active. AID 485317;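 active = mean replicate inhibition above about 79%, with every replicate also reaching it, limit read from the data; inconclusive = only one of the two criteria met; inactive = mean below limit and not every replicate reaching it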
# Bfl-1 A1 inh – inhibitors of the anti-apoptotic protein A1, read as caspase activation | AID 2462 | 330,000 tested, 0.066% active | caspase activation, % (no concentration beside the values) | MEF A1-2A-BIM cells, Caspase-Glo 3/7 luminescence, 3 h; percent of clofoctol response, vehicle zero;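 active = over half of replicate activation scores above 10%, or exactly half above 10 with the replicate mean above 10; inconclusive = replicate mean below 10 yet half the replicates above 10; inactive = over half of replicates below 10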
# AHR activator – human AHR activation; activation, % at 5 µM; AID 2796; AHR-responsive luciferase reporter cells, luminescence; P35869; 320,000 tested, 2.5% active; in the data active = activation above about 47%;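 note: 0% = vehicle wells and 100% = reference agonist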
# Target sequence (P35869 whole entry, looked up): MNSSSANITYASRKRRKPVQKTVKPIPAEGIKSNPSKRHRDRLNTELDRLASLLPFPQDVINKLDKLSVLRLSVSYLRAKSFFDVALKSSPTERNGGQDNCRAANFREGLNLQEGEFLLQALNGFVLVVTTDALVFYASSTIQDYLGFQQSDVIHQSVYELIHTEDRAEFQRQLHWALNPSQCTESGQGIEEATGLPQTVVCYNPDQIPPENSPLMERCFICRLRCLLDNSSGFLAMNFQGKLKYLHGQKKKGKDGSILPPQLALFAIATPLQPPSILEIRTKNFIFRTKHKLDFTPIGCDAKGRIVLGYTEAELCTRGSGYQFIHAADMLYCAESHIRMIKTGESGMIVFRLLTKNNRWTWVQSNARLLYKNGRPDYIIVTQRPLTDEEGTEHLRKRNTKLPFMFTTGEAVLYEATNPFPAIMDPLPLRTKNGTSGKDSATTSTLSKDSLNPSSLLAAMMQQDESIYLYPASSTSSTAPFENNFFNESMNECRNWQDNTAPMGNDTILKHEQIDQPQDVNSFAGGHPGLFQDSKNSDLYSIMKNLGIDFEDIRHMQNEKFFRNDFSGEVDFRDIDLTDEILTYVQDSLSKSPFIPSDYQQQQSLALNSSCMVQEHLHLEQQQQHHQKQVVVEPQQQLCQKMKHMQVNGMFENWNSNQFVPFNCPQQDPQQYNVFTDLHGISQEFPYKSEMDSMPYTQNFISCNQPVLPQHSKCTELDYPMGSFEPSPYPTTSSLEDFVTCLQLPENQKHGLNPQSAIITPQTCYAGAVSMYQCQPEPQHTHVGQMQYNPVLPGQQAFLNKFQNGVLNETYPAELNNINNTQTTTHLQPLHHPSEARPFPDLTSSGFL
# Efflux pump inh – blocks antifungal efflux pumps in multiplex yeast assay | S. cerevisiae Candida pump triplex, Nile Red efflux | inhibition, % at 10 µM | 330,000 tested, 0.44% active | AID 485275;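 active = plate passing quality check with inhibition over a set limit, or well fluorescence over plate mean plus 4 SD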;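 note: Nile Red retained in pooled yeast measured as flow cytometry median fluorescence; 0% = buffer negative control and 100% = Enniatin B positive control; higher means more Nile Red kept so more efflux inhibition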
# Starred values were filed as active, the others as inactive; ? = inconclusive; nt = no result shown. Shown are actives, neighbours in structure and some others; about 7.2% of the full set was active somewhere.
SMILES,SUMO Mot1 rescue,VLA-4 inh,ALR inh,Bfl-1 A1 inh,AHR activator,Efflux pump inh
Cc1nc([N+](=O)[O-])cn1Cc1cccc([N+](=O)[O-])c1,6.9,-0.8,-9.5,0.8,-2.2,0.0
Cc1cc(OC(C)C(=O)NCC2CCCO2)cc(C)c1Cl (centres undefined),490.6,-17.4,-2.9,0.1,2.1,0.6
CCOc1nc(C)ccc1-c1noc(-c2ccccc2OC)n1,0.1,4.9,3.0,1.2,49.8*,0.0
COCCNC(=O)Cn1c(=O)n(Cc2ccco2)c(=O)c2ccccc21,6.6,1.5,26.0,0.6,6.8,0.2
O=c1c2c(C(F)(F)F)cc(C(F)(F)F)nc2[nH]n1-c1ccccc1,-4.4,3.1,25.6,-1.0,1.7,-0.1
O=C(O)/C=C/c1ccc(O)cc1,1.1,31.0,51.8,-0.9,-0.4,-0.2
Cc1ccc(C)c(S(=O)(=O)N2CCN(CC(=O)NC(=O)NCc3ccco3)CC2)c1,38.1,4.4,-3.9,0.3,3.5,0.0
Cc1cc(NCCCn2ccnc2)n2nc(C)c(-c3ccccc3)c2n1,-6.9,9.3,19.5,2.8,112.1*,-0.1
CCCN1CCN(CCCNC(=O)c2ccc(CS(=O)c3ccc(OC)cc3)o2)CC1 (centres undefined),17.3,10.6,-6.9,0.0,-0.4,-0.2
CN(Cc1ccon1)Cc1cn[nH]c1-c1ccc(-c2ccccc2)cc1,13.8,3.0,-3.0,-1.4,52.4*,0.1
CC(=O)Nc1nc(COc2ccccc2)cs1,-6.6,0.1,-6.9,-1.6,3.4,-0.1
COc1cc(/C=N/Nc2nc(C)cc(=O)[nH]2)ccc1O,0.6,-14.7,98.5*,-0.2,8.0,0.7
C/C(=N\Nc1cccc2cccnc12)c1ccccc1O,-9.1,12.5,2.2,0.5,50.2*,-0.1
Cn1c(C=O)c(C#Cc2ccccc2)c2ccccc21,87.6,0.0,-6.5,0.0,72.6*,-0.2
CCOc1cc(/C=C/c2cc(C(F)(F)F)[nH]c(=O)n2)ccc1O,-7.6,-27.7,99.0*,0.0,3.2,0.1
CC(C)CN(C(=O)c1ccc(S(=O)(=O)N2CCOCC2)cc1)C1CCS(=O)(=O)C1 (centres undefined),-1.0,-1.6,-8.3,0.4,1.3,0.0
O=C(O[C@@H](C(=O)O)[C@@H](OC(=O)c1ccccc1)C(=O)O)c1ccccc1,-2.6,16.6,-0.9,-0.5,-0.2,0.0
CCN(C(=O)c1sc(N)c(C#N)c1C)C1CCCCC1,nt,20.9,95.6*,-0.1,1.2,0.2
O=C(Nc1ncc2c(n1)-c1ccccc1CC2)c1ccc(Cl)cc1,219.8,8.4,-34.2,-1.3,74.9*,0.1
COc1ccc(/C=C/C(=O)NCC(c2ccc(F)cc2)N2CCOCC2)cc1OC (centres undefined),-10.1,7.5,-8.4,0.0,4.8,0.1
O=C(CSC1=NCCS1)Nc1ccc(S(=O)(=O)N2CCCCCC2)cc1,-16.2,-2.9,98.3*,0.2,-2.4,-0.1
CC(C)CCNC(=O)C1CCN(S(=O)(=O)c2ccc3c(c2)CCC(=O)N3)CC1,3.9,-3.4,84.5*,?,0.3,-0.2
CCOC(=O)Cn1cnc2c(nnn2-c2cccc(Cl)c2)c1=O,589.8,9.9,3.7,1.2,4.7,0.1
COc1ccc(SCCc2ccncc2)cc1,45.6,1.9,92.7*,-0.6,7.7,0.0
Cc1nnc(NC(=O)CCS(=O)(=O)c2ccccc2)s1,-2.3,9.6,1.5,0.6,16.3,-0.1
SMILES,SUMO Mot1 rescue,VLA-4 inh,ALR inh,Bfl-1 A1 inh,AHR activator,Efflux pump inh
Oc1ccc(/C=N/N=C(c2ccccc2)c2ccccc2)c(O)c1O,5.2,8.8,98.5*,-0.1,0.6,0.1
Cc1ccc(N=C2SC(C(=O)Nc3ccc(OC(F)(F)F)cc3)C(N)=C2C(=O)Nc2c(C)cc(C)cc2C)cc1 (centres undefined),36.3,14.2,-7.4,1.6,0.1,0.2
CCc1cc(=O)oc2cc(C)cc(OCC(=O)NCc3cccnc3)c12,2.9,8.3,2.0,-0.5,48.8*,-0.1
CN1/C(=C/C=C(/C#N)C(N)=O)C(C)(C)c2ccccc21,10.5,1.1,92.0*,-0.4,-6.8,0.2
O=C(CCSc1nc2ccccc2s1)N/N=C/c1c(O)ccc2ccccc12,9.2,-2.9,-9.7,-0.9,18.7,0.1
CN(Cc1ccccc1)c1nc(N)c([N+](=O)[O-])c(NCc2ccccc2)n1,-9.6,-7.2,-14.9,0.4,2.2,0.1
CCN(CC)c1ccc(-c2nc3cnccc3n2C)cc1,1.6,19.5,nt,-1.7,9.7,0.3
COc1ccc([N+](=O)[O-])cc1-c1[nH]c(-c2ccc(C(=O)O)cc2)nc1-c1ccccc1,28.2,10.2,98.0*,0.2,1.8,-0.1
O=C(c1ccc(Br)cc1)c1cc2ccc(O)cc2oc1=O,2.9,6.2,96.8*,-12.1,4.0,0.1
Cc1oc2ccc(NS(=O)(=O)c3ccc(C(C)(C)C)cc3)cc2c1C(=O)Nc1ccccc1,-8.1,19.7,-5.7,-0.3,3.7,0.1
CC(=O)NC(Cc1ccccc1C)C(=O)NC1CCN(c2nnnn2-c2ccccc2)CC1 (centres undefined),7.0,3.5,-2.8,0.8,0.4,0.0
COc1ccccc1C(=O)NCc1nnc(SCC(=O)Nc2nccs2)n1C,-15.3,1.4,-7.4,-1.0,12.6,-0.1
Cc1c(O)ccc(-c2[nH]ncc2-c2nc3ccccc3s2)c1O,-9.2,-6.8,88.6*,1.8,34.6,0.0
Cc1ccc(NC(=S)NNC(=O)c2nn(C)cc2Cl)cc1,-21.2,8.0,90.7*,0.8,19.0,-0.1
Cc1ccc(C(=O)Nc2ccccc2C(=O)O)cc1S(=O)(=O)NCc1ccccc1,-18.9,-18.0,4.9,-0.9,1.3,0.1
Cc1ccc(C(=O)N/C(=C\c2ccc(-c3ccccc3[N+](=O)[O-])o2)C(=O)NCCN(C)C)cc1,-2.3,-0.1,-20.9,0.6,51.8*,0.2
CN(C)NC(=S)NC(=O)C12CC3CC(CC(C3)C1)C2,21.4,7.5,92.1*,0.7,2.1,0.1
CCOc1ccc(C(C)=O)cc1COC(=O)C(C)N=C1NS(=O)(=O)c2ccccc21 (centres undefined),-0.2,39.1,0.9,0.5,-1.0,-0.1
Clc1ccc(-c2nnc(SCc3nc(-c4ccccc4)no3)o2)cc1,0.0,-5.0,7.6,0.7,0.3,0.4
NS(=O)(=O)c1cc(C(=O)OCC(=O)Nc2ccccc2[N+](=O)[O-])ccc1Cl,-5.2,-20.0,-1.9,-0.1,8.7,0.1
O=C(Oc1ccc(/C=N/O)cc1)c1ccccc1Cl,36.3,6.4,99.2*,-6.7,-2.3,0.1
O=c1c(Cl)c(N/N=C/c2ccc(Cl)cc2)cnn1-c1ccccc1,319.0,2.7,nt,-0.5,49.6*,-0.1
